Hedgehog inh: Hedgehog pathway signaling inhibitors, primary screen, luminescence, Shh-LIGHT2 cells, Gli-luciferase; actives 2.1% (n = 22,000); inhibition, % (concentration not given with the values); Shh-LIGHT2 Gli-luciferase reporter, 30 h;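 active = mean inhibition across valid replicates above about 65%, limit read from the data; inconclusive = mean under the limit, yet half or more replicates past it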;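 also: pathway switched on by Shh-conditioned medium diluted 1 in 25 in low serum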
PD-1 reversal: activators reversing PD-1 mediated T-cell inhibition, primary screen, luminescence, primary human CD4 T cells, PD-L1 beads | activation, % (test concentration not listed) | CellTiter-Glo 96 h | 29,000 tested, under 10 active; call rule not given here;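 also: 0% = median vehicle wells and 100% = positive control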
NOMO-1 viab: NOMO-1 AML cell viability reduction, primary screen, STK33 inhibitor project, CellTiter-Glo luminescence. NOMO-1 AML viability, 72 h. inhibition, % (test concentration not listed). actives 7.5% (n = 37,000); in the data active = inhibition above about 80%; inconclusive = no clear call, values can overlap the other calls
Starred values were filed as active, the others as inactive; ? = inconclusive; · = not tested or not shown. Shown are actives, neighbours in structure and some others; about 7.7% of the full set was active somewhere.

SMILES	Hedgehog inh	PD-1 reversal	NOMO-1 viab
C[C@H]1CN([C@@H](C)CO)C(=O)c2cccc(NC(=O)CCCCCC(=O)Nc3ccccc3N)c2O[C@@H]1CN(C)Cc1ccncc1	·	1.4	13.1
C[C@@H]1CN([C@H](C)CO)C(=O)c2cc(NS(=O)(=O)c3cccs3)ccc2O[C@@H]1CN(C)Cc1ccc(Oc2ccccc2)cc1	45.3	·	105.9*
C[C@@H]1CN([C@@H](C)CO)C(=O)c2cccc(NC(=O)CCCCCC(=O)Nc3ccccc3N)c2O[C@@H]1CN(C)Cc1ccc(Oc2ccccc2)cc1	·	-7.0	126.2*
CC(C)(C)NC(=O)c1ccccc1	-13.9	-0.3	20.6
C[C@H](CO)N1C[C@H](C)[C@H](CN(C)C(=O)Nc2ccc(F)cc2)Oc2c(NC(=O)CCCCCC(=O)Nc3ccccc3N)cccc2C1=O	·	-0.1	23.3
C[C@H]1CN([C@@H](C)CO)C(=O)c2cccc(NC(=O)Nc3ccccc3)c2O[C@@H]1CN(C)Cc1ccc(C(=O)Nc2ccccc2N)cc1	·	-5.0	127.1*
CC1CCc2c(sc3nnn(CC(=O)Nc4cc(Cl)ccc4Cl)c(=O)c23)C1 (configuration not stated)	·	-1.2	23.8
COc1ccccc1NC(=O)c1ccccc1NC(=O)COc1ccccc1C	·	-2.5	18.2
Cc1cc(C)nc(Nc2n[nH]c(COc3cccc4cccnc34)n2)n1	·	1.2	13.8
C[C@]12CCC3c4ccc(O)cc4CC[C@H]3C1CC[C@H]2O (some centres not stated)	5.4	-2.2	96.4*
CS(=O)(=O)N(CC(=O)NC1CCCCC1)c1cc(Cl)c(Cl)cc1Cl	·	·	3.7
CN(CC(=O)Nc1ccccc1-c1ccccc1)S(=O)(=O)c1ccc2ccccc2c1	·	2.1	19.7
N#Cc1c(C(F)(F)F)cc(-c2cccs2)nc1SCC(=O)Nc1c(F)cccc1F	·	1.5	16.4
[N-]=C=N[n+]1ccc2ccccc2c1C(=O)c1ccc(Cl)cc1	-72.3	-4.7	52.2
C[C@H]1CN([C@@H](C)CO)C(=O)Cc2cc(NC(=O)NC3CCCCC3)ccc2O[C@H]1CN(C)S(=O)(=O)c1ccc(Cl)cc1	-43.2	-1.9	128.4*
CS(=O)(=O)N(CC(=O)Nc1cccc([N+](=O)[O-])c1)Cc1ccc(Cl)cc1	·	-0.9	-21.3
COc1cc(O)c(OC)c2c1C(=O)CC(c1ccccc1)O2 (configuration not stated)	10.6	-0.6	-3.7
Cc1c(Cl)cccc1NC(=O)Cn1cc(C(=O)c2ccccc2)c2ccccc21	·	-3.6	55.1
C/C=C1\[C@H](O[C@@H]2O[C@H](CO)[C@@H](O)[C@H](O)[C@H]2O)OC=C(C(=O)OC)[C@H]1CC(=O)OC[C@H]1O[C@@H](OCCc2ccc(O)cc2)[C@H](O)[C@@H](O)[C@@H]1OC(=O)C[C@@H]1C(C(=O)OC)=CO[C@@H](O[C@@H]2O[C@H](CO)[C@@H](O)[C@H](O)[C@H]2O)/C1=C\C	11.5	2.5	15.5
Cc1cc(C(=O)Nc2cccc3c2O[C@H](CN(C)Cc2ccc(C(=O)Nc4ccccc4N)cc2)[C@H](C)CN([C@H](C)CO)C3=O)n(C)n1	·	-1.7	126.7*
CCC(=O)OCC(=O)[C@@]1(OC(=O)CC)[C@@H](C)CC2C3CCC4=CC(=O)C=C[C@]4(C)C3(F)[C@@H](O)C[C@@]21C (some centres not stated)	24.6	·	-0.1
C1=CN(c2ccccc2)C(C=NCc2ccccc2)=CS1	-8.7	0.6	69.1
C[C@@H]1CN([C@H](C)CO)C(=O)c2cc(NC(=O)Nc3ccc(C(F)(F)F)cc3)ccc2O[C@@H]1CN(C)C(=O)Nc1ccc(C(F)(F)F)cc1	-51.0	·	94.0*
CC(=O)c1cccc(NC(=O)Nc2nn(Cc3c(F)cccc3Cl)cc2Br)c1	·	-9.0	106.0*
Cc1cc(C(=O)Nc2cccc3c2O[C@H](CN(C)Cc2ccc(-c4ccccc4)cc2)[C@@H](C)CN([C@H](C)CO)C3=O)n(C)n1	40.4	-1.1	88.5*
SMILES	Hedgehog inh	PD-1 reversal	NOMO-1 viab
C[C@@H]1CN([C@H](C)CO)C(=O)c2cccc(NC(=O)Nc3ccc(C(F)(F)F)cc3)c2O[C@@H]1CN(C)Cc1ccncc1	-8.3	-0.7	8.0
COc1ccc(CN2C(=O)C(O)(CC(=O)c3ccco3)c3ccccc32)cc1OC (configuration not stated)	·	·	118.2*
C=C(C(=O)O)[C@@H]1CC[C@@]2(C)CC(=O)C=C(C)C2C1 (some centres not stated)	13.7	0.6	14.2
C[C@@H]1CN([C@H](C)CO)C(=O)c2cccc(NC(=O)NC3CCCCC3)c2O[C@H]1CN(C)Cc1ccc(Oc2ccccc2)cc1	-34.7	-4.3	114.2*
COc1ccc(-c2cc(C)nc(SCC(=O)N3c4ccccc4Sc4ccccc43)n2)cc1	·	4.6	-15.9
Nc1ncnc(Oc2cccc3cccnc23)c1[N+](=O)[O-]	·	-11.3	107.7*
Cc1ccc(C(=O)CC2(O)C(=O)N(Cc3cccc4ccccc34)c3ccccc32)o1 (configuration not stated)	·	·	36.1
Cc1cccc(-n2c(SCC(=O)c3ccccc3)nnc2-c2ccncc2)c1C	·	-3.4	30.2
CC(C)NC(=O)Nc1cccc2c1O[C@H](CN(C)Cc1ccc(Oc3ccccc3)cc1)[C@H](C)CN([C@@H](C)CO)C2=O	-2.6	0.5	-6.3
C[C@H](CO)N1C[C@H](C)[C@H](CN(C)Cc2ccc(Oc3ccccc3)cc2)Oc2ccc(NC(=O)Nc3cccc4ccccc34)cc2C1=O	·	-5.3	113.2*
C[C@H](CO)N1C[C@H](C)[C@H](CN(C)CC2CCCCC2)Oc2ccc(NC(=O)Nc3cccc4ccccc34)cc2CC1=O	-0.4	·	98.6*
C[C@@H]1CN([C@@H](C)CO)C(=O)c2cccc(NC(=O)CCCCCC(=O)Nc3ccccc3N)c2O[C@@H]1CN(C)Cc1ccccc1	·	2.2	87.7*
O=C(CC1Sc2ncnn2C1=O)Nc1ccc(Cl)cc1 (configuration not stated)	·	·	107.0*
CC[n+]1ccc(C)c2cc(C(F)(F)F)ccc21	·	1.2	19.8
COc1ccc(-n2c(SCC(=O)Nc3ccc(Cl)cc3Cl)nnc2-c2ccncc2)cc1	·	-1.2	8.4
O=C(c1ccc(F)cc1)C1CCN(CCn2c(=O)[nH]c3ccccc3c2=O)CC1	16.9	3.0	6.6
C[C@H]1CN([C@@H](C)CO)C(=O)c2cc(NC(=O)CCCCCC(=O)Nc3ccccc3N)ccc2O[C@@H]1CN(C)Cc1ccncc1	·	0.2	18.8
COC(=O)c1cc(NC(=O)COc2ccc(Cl)cc2C)cc(C(=O)OC)c1	·	-0.3	24.5
COc1cc(NC(=O)COc2cccc(C)c2C)ccc1-c1cc2ccccc2oc1=O	·	-1.2	131.1*
Cn1c(Cc2cccc3ccccc23)nnc1SCC(=O)N1CCc2ccccc21	·	-3.8	40.1
Cc1cc(C(=O)Nc2cccc3c2O[C@@H](CN(C)Cc2ccccc2)[C@@H](C)CN([C@H](C)CO)C3=O)n(C)n1	-0.1	0.0	9.3
CCOC(=O)COc1ccc2c(=O)c(-c3ccccc3OC)c(C(F)(F)F)oc2c1	·	-4.4	93.2*
COc1ccc(NC(=O)Nc2ccc3c(c2)CC(=O)N([C@@H](C)CO)C[C@H](C)[C@@H](CN(C)S(=O)(=O)c2ccc(C)cc2)O3)cc1	·	-1.7	23.8
